From PubChem
TTR transcr act: activators of transthyretin transcription; SH-SY5Y TTR promoter Gaussia luciferase, luminescence; 100% = recombinant luciferase protein wells; activation, % at 16.7 µM; 92,000 compounds, 1.3% hits; AID 1117267;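 active means activation above the mean of all tested compounds plus 3 SD, cut at about 9.5% in these data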;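 further: cells exposed to compounds for one day before reading; 0% = median of all test compound wells on the plate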
HuH7 TTR inh: decreases TTR transcription in HuH7 cells in activator counter-screen. shares compounds with TTR transcr act. HuH7 TTR promoter-Gaussia luciferase reporter, luminescence. inhibition, % at 16.7 µM. 1,100 compounds, 4% hits;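 active means average inhibition above the solvent-only control wells' mean plus 3 SD, cut at about 15% in these data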;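 further: 0% = cells with DMSO only and 100% = cells with inhibitor control FD; inhibitors lower well luminescence so higher value means more inhibition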
TTR act confirm: human TTR transcription activation, confirmation | shares compounds with TTR transcr act | SHSY5Y TTR promoter Gaussia luciferase, luminescence; 100% = purified Lucia enzyme wells, no cells | activation, % at 16.7 µM | 1,100 tested, under 10 active | AID 1117280;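 active means mean activation above a set limit taken from the earlier primary screen, cut at about 11% in these data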;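 further: 0% = DMSO-treated cells and 100% = recombinant Lucia luciferase without cells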
Starred values were filed as active, the others as inactive. The entries come from a sample that favours hits as a whole.

SMILES	TTR transcr act	others
C[C@H](CO)N1C[C@H](C)[C@@H](CN(C)S(=O)(=O)c2ccccc2)Oc2c(NC(=O)CCC(F)(F)F)cccc2C1=O	1
O=C(OCc1nnc(-c2ccc([N+](=O)[O-])cc2)o1)C1CCN(C(=O)c2ccc(F)cc2)CC1	-1
CCc1cc(=O)oc2c(C)c(OCC(=O)NCCCN3CCOCC3)ccc12	6
CN(C)[C@@H]1CCN(c2ccc3c(c2)O[C@@H]2CCN(C2)S3(=O)=O)C1	-1
COC(=O)c1ccc2nc(-c3cccc(Cl)c3)c(Cc3cccc(F)c3)n2c1	0
Cn1cccc1C(=O)NC(=O)COC(=O)C12CC3CC(CC(O)(C3)C1)C2	11*	HuH7 TTR inh=-6;TTR act confirm=-1
O=C(COC(=O)C1CC(=O)N(c2ccc3c(c2)OCCO3)C1)Nc1ccc2c(c1)CCC2 (configuration not stated)	11*	HuH7 TTR inh=-12;TTR act confirm=3
COc1cc(C(=O)N2C[C@H]3CC[C@H]2C3)ccc1OC1CCN(C(C)=O)CC1	0
CCOc1ccccc1C1NC(=O)c2ccccc2O1 (configuration not stated)	0
CC1CCCN(CC(=O)N2c3ccccc3Sc3ccccc32)C1 (configuration not stated)	15*	HuH7 TTR inh=0;TTR act confirm=0
COc1ccc2oc(=O)c(-c3nnc(N)s3)cc2c1	10*	HuH7 TTR inh=-10;TTR act confirm=2
NC(=O)c1nsc(C(=O)N(CC(=O)NC2CCCCC2)c2cccc(F)c2)c1N	1
CCN1C(=O)[C@@H]2[C@H](C1=O)[C@@H]1C(=O)Nc3ccccc3C(=O)N1[C@@H]2c1ccc(OC)cc1	11*	HuH7 TTR inh=-12;TTR act confirm=0
Clc1cccc(Cl)c1C1Nc2cccc3cccc(c23)N1	-1
O=C(CCl)NNC(=O)c1c(O)c2ccccc2[nH]c1=O	-2
COc1ccc(-n2c(=O)c3c4c(sc3n3c(=S)[nH]nc23)CCC4)cc1	-2
CCOc1ccc(CCNC(=O)Cc2ccccc2)cc1OCC	1
O=C(/C=C\c1ccco1)NC(=S)Nc1ccccc1O	0
COc1ccc(N2C(=O)NC(NS(=O)(=O)c3ccc(NC(C)=O)cc3)(C(F)(F)F)C2=O)cc1 (configuration not stated)	0
O=C(OCC(=O)N1CCCC1=O)c1cccc([N+](=O)[O-])c1	1
COc1ccc(C(C)(C)C)cc1NC(=O)C1CC(=O)N(C2CCCC2)C1 (configuration not stated)	1
COc1ccc(C(C)(C)C)cc1S(=O)(=O)NCC1CCCO1 (configuration not stated)	1
Cc1ccnc(N2CCC(C(=O)NCc3ccccc3F)CC2)n1	-3
COC(c1ccccc1)c1nnc(CCC(=O)N(C)Cc2cccc(-n3cccn3)c2)o1 (configuration not stated)	-1
COC(=O)[C@]12C[C@H](CC(=O)NCc3cccc4ccccc34)C(=O)N(Cc3ccc4c(c3)OCO4)C1=C[C@H](C(C)C)O[C@@H]2C1CC1	0
SMILES	TTR transcr act	others
CC(C)(C)N1NC2(CCCCC2)NC1=S	12*	HuH7 TTR inh=-16;TTR act confirm=1
CC(C)c1ccc(CN2C(=O)NC3(CCCCCC3)C2=O)cc1	0
COCC(=O)N(c1ccc(C(C)(C)C)cc1)C(C(=O)NC(C)(C)C)c1cccnc1 (configuration not stated)	2
O=C(c1ccc2c(=O)n(-c3ccccc3)c(=S)[nH]c2c1)N1CCCCC1	0
O=C(NCc1ccncc1)c1nc(-c2cccs2)no1	7
CC(NC(=O)c1ccco1)C(=O)OCc1cccc(C(F)(F)F)c1 (configuration not stated)	11*	HuH7 TTR inh=-10;TTR act confirm=1
O=C(c1sc2cc(Cl)ccc2c1Cl)N1CCN(CCc2ccccn2)CC1	-1
O=C(c1ccccc1)N(Cc1nc2ccccc2c(=O)[nH]1)C1CCCC1	0
CCOCCn1c(CN2CCN(c3ccccc3)CC2)nc2c1c(=O)n(C)c(=O)n2C	2
COc1ccc(C2=CC(=O)C[C@H](COCc3ccccc3)N(C(=O)OC(C)(C)C)O2)cc1	3
Cc1cccc(NCC(=O)c2c(N)n(C)c(=O)n(C)c2=O)c1C	2
COc1ccc(-c2cc(C)no2)cc1S(=O)(=O)NCc1cccc(C)c1	9.8*	HuH7 TTR inh=28*;TTR act confirm=-1
CC1(C)CC(=O)N(c2cccc(C(F)(F)F)c2)C(=O)C1	1
C[C@H]1CN=C(N(C)C)N1CCC1CCCC1	-2
CCCCn1c(N)c(N(CC(C)C)C(=O)C2CC(=O)N(c3ccc(C)cc3)C2)c(=O)[nH]c1=O (configuration not stated)	0
O=C/C(=C\Nc1ccccn1)c1nc2cc(Cl)ccc2o1	1
CCOC(=O)c1c(C)oc2ccc(O)c(CN3CCCCC3)c12	23*	HuH7 TTR inh=-7;TTR act confirm=0
CC(=O)Nc1ccc(S(=O)(=O)N2CCN=C2SCc2cccnc2)cc1	-1
CCN1CCN(c2nc(Nc3ccccc3)nc(N)c2[N+](=O)[O-])CC1	-1
CCN(CC)S(=O)(=O)c1ccc(NC(=O)CCN2C(=O)C3CC=CCC3C2=O)cc1 (configuration not stated)	-2
CC(C)CC(O)(CC(C)C)c1cn(C(=O)N(c2ccccc2)c2ccccc2)nn1	-1
Cc1cccc(N2CCN(C(=O)Cn3cccc3C(=O)c3ccccc3)CC2)c1C	1
CCO/C(C)=N/Oc1cncnc1	1
COC(=O)[C@]1(Sc2ccc(OC)cc2)CC(=O)N[C@@H]1c1ccccc1	1
COc1cccc(C(=O)C2CCCN(C(=O)c3ccc(C#CC(C)(C)O)cc3)C2)c1 (configuration not stated)	0
SMILES	TTR transcr act	others
O=C(N=C1SC2CS(=O)(=O)CC2N1Cc1ccccc1)C1CC1 (configuration not stated)	0
O=C(CNS(=O)(=O)c1ccc(C(=O)N2CCOCC2)cc1)N1CCOCC1	1
CC1C(C#N)=C(N)OC2=C1C(=O)CC(c1ccccc1)C2 (configuration not stated)	15*	HuH7 TTR inh=-14;TTR act confirm=-1
Cc1ccccc1NC(=O)C1C2CCC(O2)C1C(=O)O (configuration not stated)	2
Clc1cccc(Nc2nc(N3CCOCC3)nc(N3CCOCC3)n2)c1	2
O=C(COC(=O)c1cnccn1)Nc1cc(S(=O)(=O)N2CCOCC2)ccc1Cl	5
N#Cc1c(F)cccc1NCc1cccs1	14*	HuH7 TTR inh=-9;TTR act confirm=1
CCN(CC(=O)NCc1cccs1)c1ccc(S(=O)(=O)N2CCN(C)CC2)cn1	-1
COc1ccc(Cc2nnc(NC(=O)c3cccs3)s2)cc1OC	15*	HuH7 TTR inh=-30;TTR act confirm=0
O=C(/C=N/NC(=O)c1ccc(Cl)cc1Cl)c1ccccc1	-1
